# The list is not random: actives were taken first. Their share in the collection is about 1.8%.
# GSTO1 counter: blocks human GSTO1 in RBBP9 counter-screen | 300,000 compounds, 1.1% hits | inhibition, % at 5.96 µM | AID 1974 | recombinant GSTO1, activity-based probe fluorescence polarization;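 active means inhibition above the campaign mean inhibition plus 3 SD, cut at about 35% in these data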;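 further: 0% = GSTO1-1 with DMSO and 100% = wells lacking GSTO1-1 enzyme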
# Fam108B counter: Fam108B inhibition, counter-screen for RBBP9 inhibitors. recombinant Fam108B, FP-Rh probe fluorescence polarization. inhibition, % at 9.51 µM. 300,000 compounds, 0.33% hits;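 active means inhibition above the screen mean inhibition plus 3 SD, computed separately per campaign, cut at about 18% in these data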;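 further: inhibitors lower polarization as less probe binds the enzyme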
# LYPLA2 counter: blocks human lysophospholipase 2, a PME1 counter-screen | O95372 | inhibition, % at 5.9 µM | 320,000 compounds, 0.38% hits | recombinant LYPLA2, FP-Rh probe fluorescence polarization;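 active means inhibition above the screen-wide mean plus 3 SD, limit set per campaign, cut at about 26% in these data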;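 further: 0% = LYPLA2 with DMSO and 100% = wells lacking LYPLA2 enzyme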
# LYPLA1 inh: LYPLA1 (human) inhibition in PME1 counter-screen; O75608; recombinant LYPLA1, FP-Rh probe fluorescence polarization; inhibition, % at 5.9 µM; 320,000 compounds, 0.16% hits;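 active means inhibition above the mean of all tested compounds plus 3 SD, set per campaign, cut at about 14% in these data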;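 further: inhibitors block serine hydrolase probe labeling of LYPLA1 so polarization falls; 0% = enzyme with DMSO and 100% = wells lacking LYPLA1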
# PME-1 inh: PME-1 (human) inhibition | Q9Y570 | recombinant PME-1, FP-Rh probe fluorescence polarization | inhibition, % at 5.9 µM | 320,000 compounds, 0.53% hits;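 active means inhibition above the campaign mean of all compounds plus 3 SD, cut at about 26% in these data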;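 further: competitive labeling of PME-1 active site by serine hydrolase directed probe; 0% = PME-1 with DMSO and 100% = wells lacking PME-1 enzyme; inhibitors block probe labeling so polarization falls and inhibition rises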
# PAD4 FP inh: PAD4 (human) enzyme inhibition; recombinant PAD4, RCA probe fluorescence polarization; AID 485272; Q9UM07; 330,000 compounds, 0.41% hits; inhibition, % at 6.36 µM;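 active means percent inhibition above a cutoff equal to the mean of all tested compounds plus 3 SD, cut at about 15% in these data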;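 further: 0% = PAD4 with RCA probe and DMSO and 100% = probe without PAD4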
# Target sequence (Q9UM07 whole entry, looked up): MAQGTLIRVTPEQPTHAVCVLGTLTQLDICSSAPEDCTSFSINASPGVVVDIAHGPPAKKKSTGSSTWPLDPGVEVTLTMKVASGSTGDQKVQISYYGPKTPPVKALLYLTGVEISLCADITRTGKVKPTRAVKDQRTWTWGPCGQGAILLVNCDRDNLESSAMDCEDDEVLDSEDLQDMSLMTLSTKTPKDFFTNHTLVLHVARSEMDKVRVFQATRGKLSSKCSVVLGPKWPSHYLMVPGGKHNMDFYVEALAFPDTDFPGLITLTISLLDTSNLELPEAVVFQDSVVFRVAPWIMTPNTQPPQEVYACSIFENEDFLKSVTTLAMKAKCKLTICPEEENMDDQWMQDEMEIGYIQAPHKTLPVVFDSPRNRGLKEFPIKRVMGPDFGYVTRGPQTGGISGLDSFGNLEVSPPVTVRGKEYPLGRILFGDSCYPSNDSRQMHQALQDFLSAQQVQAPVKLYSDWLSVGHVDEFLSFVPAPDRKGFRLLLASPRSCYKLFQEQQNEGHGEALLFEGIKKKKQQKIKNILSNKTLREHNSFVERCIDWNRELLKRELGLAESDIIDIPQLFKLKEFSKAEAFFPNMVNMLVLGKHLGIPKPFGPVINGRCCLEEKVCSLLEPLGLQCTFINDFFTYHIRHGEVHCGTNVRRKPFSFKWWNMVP
# LYPLA2 confirm: LYPLA2 (human) inhibition, confirmation counter-screen. recombinant LYPLA2, FP-Rh probe fluorescence polarization. AID 2232. 1,100 compounds, 72% hits. inhibition, % at 5.9 µM. shares compounds with LYPLA2 counter;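 active means mean inhibition across replicates above the hit cutoff set in the primary screen, cut at about 26% in these data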;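 further: blocked labeling of the enzyme by serine hydrolase FP-Rh probe lowers polarization; 0% = enzyme with DMSO and 100% = wells lacking LYPLA2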
# LYPLA2 gel ABPP: blocks human acyl-protein thioesterase 2 in gel ABPP | 150 compounds, 30% hits | rhLYPLA2 in mouse brain proteome, gel ABPP FP-Rh | inhibition, % at 20 µM | AID 652029 | shares compounds with LYPLA2 counter;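 active means inhibition of LYPLA2 enzyme probe labeling above about 50%, limit read from the data; inactive means inhibition below that limit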;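 further: loss of FP-Rh probe labeling of the LYPLA2 gel band measured as band density; 0% = DMSO only control band and 100% = blank gel background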
# An asterisk follows results filed as active; nt = no result given.
SMILES,GSTO1 counter,Fam108B counter,LYPLA2 counter,LYPLA1 inh,PME-1 inh,PAD4 FP inh,LYPLA2 confirm,others
CC(C)C(=O)NNC(=O)CSc1nnnn1C(C)C,-1,2,3,1,0,-7,nt,
Cc1nc(C(=O)NC2CCOCC2)sc1C1(C)CC(c2cccc([N+](=O)[O-])c2)=NO1 (configuration not stated),1,-2,34*,-2,-6,-2,45*,
CC1COc2ccccc2N1S(=O)(=O)c1cc(Cl)ccc1Cl (configuration not stated),6,1,-7,-2,2,2,nt,
CCOC(=O)c1sc(/N=C/N(C)C)nc1C,3,1,32*,4,2,-1,2,
CCOC(=O)c1ccc(NC(=O)c2ccc3c(c2)C(=O)N(Cc2cccnc2)C3=O)cc1,13,3,41*,3,-12,-1,47*,
O=C(O)C1Nc2c(Cl)cc(Cl)c(Cl)c2C2C=CCC12 (configuration not stated),26,15,10,-1,18,-5,nt,
CC(C)Nc1nnc(SCC(=O)Nc2sccc2C#N)s1,nt,nt,-10,-10,5,-5,nt,
O=C1CCC/C(=N/NC(=O)c2ccc(CN3c4cccc5cccc(c45)S3(=O)=O)cc2)C1,-1,7,57*,-4,0,-1,67*,
COc1ccc(CCN2C(=O)CC(NNc3ccc([N+](=O)[O-])cc3)C2=O)cc1OC (configuration not stated),-4,-2,51*,1,5,0,54*,LYPLA2 gel ABPP=17
O=C(c1ccc2nsnc2c1)N1CCN(c2ccc([N+](=O)[O-])cc2)CC1,3,2,27*,6,11,-6,22,
CCN(CC)CCCNC(=O)c1sc2ncn(CC(=O)Nc3ccc(C)c(Cl)c3)c(=O)c2c1C,-4,-4,38*,-3,-6,-1,40*,
CC(C)N(C(=O)Cn1cnc2cc([N+](=O)[O-])ccc2c1=O)C(C)C,22,5,5,1,6,1,nt,
Cc1ccc(C(=O)N2CCC(C(=O)Nc3cccc([N+](=O)[O-])c3)CC2)cc1,0,2,32*,6,0,2,17,
Cc1ccc2nc(NCc3ccco3)c(C=NCc3ccco3)c(=O)n2c1,1,2,32*,0,3,-4,-3,
Cc1cc(C)c2c(n1)SCC(=O)N2CC(=O)Nc1ccc(Br)c(C)c1,-4,-3,56*,-3,1,-1,33*,
O=C1NN=C(CSc2n[nH]c(=S)s2)CS1,-1,-1,1,5,-3,1,nt,
Cc1onc(-c2c(Cl)cccc2Cl)c1COC(=O)c1ccc(Cl)cc1[N+](=O)[O-],3,0,1,-5,-2,0,nt,
O=C1CC(c2ccc(Cl)cc2)CC(O)=C1C=NCc1ccc(Cl)c(Cl)c1 (configuration not stated),2,5,27*,2,-2,-4,58*,LYPLA2 gel ABPP=37
Nc1ccc2c(c1)C(=O)c1ccccc1C2=O,23,3,3,1,5,-6,nt,
COc1ccc(NC(=O)C(c2ccccn2)N(C(C)=O)c2ccc(C)cc2)cc1 (configuration not stated),9,-1,-2,-1,-6,-5,nt,
CCn1c(SCC(=O)c2ccc(F)cc2)nnc1-c1ccoc1C,8,-2,35*,5,-1,-2,-3,
O=C(O)c1ccccc1SCc1cn2cc(Cl)ccc2n1,-1,2,32*,2,0,-1,2,
Cc1ccc(/C=C2/SC(=S)N(c3ccc(S(=O)(=O)Nc4nccs4)cc3)C2=O)cc1,5,-4,9,-2,5,-8,nt,
Cc1ccc(C(=O)N2CCN(c3ccc(NC(=O)COc4ccccc4C)cc3)CC2)cc1,-1,-2,29*,2,5,-2,27*,
O=C(COC(=O)C1CCC1)Nc1cccc(S(=O)(=O)N2CCOCC2)c1,1,-3,7,1,2,-7,nt,
SMILES,GSTO1 counter,Fam108B counter,LYPLA2 counter,LYPLA1 inh,PME-1 inh,PAD4 FP inh,LYPLA2 confirm,others
O=C(c1cc(COc2ccc(F)cc2Cl)on1)N1CCC(OCc2cccnc2)CC1,5,3,32*,1,-5,-2,33*,
COc1cc(N2CCCC2)ccc1[N+](=O)[O-],-3,1,6,4,-9,1,nt,
C=CCNC(=S)NS(=O)(=O)c1cccs1,-2,2,9,-5,1,1,nt,
C#CCOCCOCCOCCNc1nc(N2CCN(C(=O)CCCCCCCCCCNC(=O)Cn3cc(CCCCCN)nn3)CC2)nc(N2CCN(C(=O)CCCCCCCCCCNC(=O)[C@H]([C@@H](C)CC)n3cc(CCCCCN)nn3)CC2)n1,0,-4,31*,3,-4,6,23,
CCN(CC)CCN1C(=O)c2ccccc2NC1c1ccc(Br)cc1 (configuration not stated),1,4,28*,-1,-6,-1,-3,
Cc1ccc(OC2=NS(=O)(=O)c3ccccc32)cc1,-1,-2,-2,2,2,0,nt,
CC(C)(C)C(=O)Nc1ccc(C(=O)Nc2cccc(Oc3ccc(C(=O)O)c(C(=O)O)c3)c2)cc1,-3,-3,31*,2,-8,-1,21,
C=CCOC(=O)C1=C[C@@H](c2ccc(C(F)(F)F)cc2)[C@H](CCCO)[C@@H](OCC)O1,12,1,2,3,-5,0,nt,
N#CCCN(C(=O)COC(=O)CCN=C1NS(=O)(=O)c2ccccc21)c1ccc(F)cc1,9,1,1,1,-4,-3,nt,
Cc1ccccc1OCC1Cn2c(nc3c2c(=O)n(C)c(=O)n3C)O1 (configuration not stated),4,-6,0,-2,-2,-5,nt,
CC(=O)c1ccc(N2CCN(c3ccc(S(=O)(=O)N4CCN(C)CC4)cn3)CC2)cc1,-11,-3,27*,0,2,0,35*,
O=C1CCCC(=O)N1c1ccc(F)cc1,0,1,5,-2,-7,-3,nt,
Cc1cc(NC(=O)COC(=O)c2c(C)noc2C)ccc1Br,-2,-4,49*,2,-6,-1,53*,
O=C(C1CCC(CNS(=O)(=O)c2cccc3nsnc23)CC1)N1CC=C(c2ccccc2)CC1 (configuration not stated),-3,1,42*,1,0,-4,41*,
CC(=O)Nc1ccc(S(=O)(=O)NCCC(=O)Nc2ccc(C)c(Cl)c2)cc1,0,0,-3,-3,-3,-3,nt,
CN(C(=O)c1ccc(NC(=O)Cc2ccc(NC(=O)C3CCCN(C(=O)C4CCCC4)C3)cc2)cc1)C1CC1 (configuration not stated),nt,nt,57*,5,2,-2,51*,LYPLA2 gel ABPP=45
O=C(O)c1nn(CC(=O)N2CCN(c3ncc(C(F)(F)F)cc3Cl)CC2)c(=O)c2ccccc12,8,-4,26*,3,-8,-3,30*,
CN(C)CCCNC(=O)C1(O)c2cc(Br)ccc2NC(=O)N1c1ccc(Cl)cc1 (configuration not stated),-5,-1,-9,-6,-1,2,nt,

# Screening data deposited in PubChem BioAssay by The Scripps Research Institute Molecular Screening Center.
